Source: PubChem BioAssay (NCATS)
Values without a mark were called inactive. Calls follow the shape of the dose curve; as a rule, active = well fitted curve in the direction sought with a large enough effect; inconclusive = small, poorly fitted or top-dose-only effect, or another doubt; inactive = no such curve, though single readings can be large or run the other way.

Assay: qHTS for compounds that reverse cellular toxicity of Amyloid beta (A-beta) peptide in yeast: LOPAC Validation Assay (AID 720559)
Settings: yeast expressing A-beta; series mostly up to 46.1 µM; growth rescue, positive = activation: at the top concentration
Description: The A-beta peptide is produced by the processing of the amyloid precursor protein (APP) by two proteases, beta and gamma secretases. […] A-beta42 is regarded as the most amyloidogenic form due to its hydrophobicity; however, precisely how A-beta42 induces neurotoxicity is unclear. To understand further this biology and its potential therapeutic implications for human neurodegenerative disease, a quantitative high-throughput screen for compounds that reverse the cellular toxicity of the A-beta peptide was developed.
A yeast based screen was used because it recapitulates the salient feature of protein mis-folding disorder accurately. This cell-based phenotypic screen provides a significant, unbiased advantage by letting the compounds and models inform us which proteins or pathways are most relevant. The ideal chemical candidates would therefore have activity in both our primary yeast and secondary neuronal toxicity assays, as well as in mouse models. They will be valuable tools for dissecting diverse protein homeostasis pathologies and could potentially become the focus for future pre-clinical development. For this […] assay, inhibition of A-beta rescues the toxic effect in the yeast cell, resulting in increase of signals.
NIH Chemical Genomics Center [NCGC]
NIH Molecular Libraries Probe Centers Network [MLPCN]
Assay Submitter (PI): Susan Lindquist, Whitehead Institute, Massachusetts Institute of Technology
[1] Vassar R,et al (1999). Beta-secretase cleavage of Alzheimer's amyloid precursor protein by the transmembrane aspartic protease BACE. Science. 286: 735-741.
[2] Yan R, et al (1999). Membrane-anchored aspartyl protease with Alzheimer's disease beta-secretase activity. Nature.
Two and a half microliter / well of yeast growth medium were dispensed in a 1536 assay plate. Compounds were pinned using the Kalypsys robotic system followed by addition of 2.5 uL / well yeast solution. The assay plates were incubated at 30 C. After 48 hr, the absorbance signal at 600 nm was obtained using the PerkinElmer ViewLux plate reader to assess yeast growth. The data was normalized to the positive control of an equimolar mixture of ferric chloride (FeCl3) and clioquinol and to the negative control DMSO.

SMILES	growth rescue, positive = activation
CCN1CCC[C@H]1CNC(=O)c1c(O)c(Cl)cc(Cl)c1OC	-3.99%
COc1cc(Cc2cnc(N)nc2N)cc(OC)c1OC	-6.94%
CC(=O)[C@@]1(O)CC[C@H]2[C@@H]3CCC4=CC(=O)CC[C@]4(C)[C@H]3CC[C@@]21C	2.34%
CCNC(=O)N1CCN(CCCC(c2ccc(F)cc2)c2ccc(F)cc2)CC1	3.57%
O=C(CCCN1CCC(O)(c2cccc(C(F)(F)F)c2)CC1)c1ccc(F)cc1	5.15%
C#CCN(C)CCCOc1ccc(Cl)cc1Cl	-2.41%
O=C(O)CCCCCCCC(=O)O	-3.08%
NC/C=C/C(=O)O	-6.26%
CO[C@@]1(NC(=O)CSCC#N)C(=O)N2C(C(=O)O)=C(CSc3nnnn3C)CS[C@@H]21	2.69%
N[C@@H](COP(=O)(O)O)C(=O)O	-3.26%
CC(=O)OC(C)C[N+](C)(C)C (stereo not given)	-4.26%
CCN(CC)CCNC(=O)c1ccc(NC(C)=O)cc1	-7.74%
COc1ccc(CN(CCN(C)C)c2ccccn2)cc1	-5.96%
Cc1nnc(SCC2=C(C(=O)O)N3C(=O)[C@@H](NC(=O)Cn4cnnn4)[C@H]3SC2)s1	7.38%
CC(=O)OCC1=C(C(=O)O)N2C(=O)[C@@H](NC(=O)Cc3cccs3)[C@H]2SC1	6%
CCCN1C[C@H](CSC)C[C@@H]2c3cccc4[nH]cc(c34)C[C@H]21	-2.47%
COc1cc2c(cc1OC)-c1cc(=Nc3c(C)cc(C)cc3C)n(C)c(=O)n1CC2	-3.11%
CCOC(=O)C1=C(C)NC(C)=C(C(=O)OC)C1c1cccc(Cl)c1Cl (stereo not given)	-7.34%
CCCCCN(CCCCC)C(=O)C(CCC(=O)O)NC(=O)c1ccc(Cl)c(Cl)c1 (stereo not given)	-4.75%
C[C@@H](O)[C@H]1C(=O)N2C(C(=O)O)=C(SCCN=CN)C[C@H]12	-1.16%

SMILES	growth rescue, positive = activation
CC(C)(Oc1ccc(CCNC(=O)c2ccc(Cl)cc2)cc1)C(=O)O	-10.9%
O=c1[nH]c(=O)n([C@H]2C[C@H](O)[C@@H](CO)O2)cc1Br	-2.37%
COc1ccc2c(c1OC)C(=O)O[C@@H]2[C@H]1c2c(cc3c(c2OC)OCO3)CCN1C	-0.332%
CN(C)CCOC(=O)COc1ccc(Cl)cc1	-6.16%
CN(C)CCCN1c2ccccc2Sc2ccc(C(F)(F)F)cc21	-2.5%
CNC1(C)C2CCC(C2)C1(C)C (stereo not given)	-6.23%
CN(C(=O)CCCOc1ccc2[nH]c(=O)ccc2c1)C1CCCCC1	-4.12%
Cc1nc2sccn2c(=O)c1CCN1CCC(=C(c2ccc(F)cc2)c2ccc(F)cc2)CC1	2.57%
CCc1c(C)[nH]c2c1C(=O)C(CN1CCOCC1)CC2 (stereo not given)	-1.48%
COC(=O)[C@@H](N)Cc1ccc(O)c(O)c1	0.902%
CCCC(C(=O)OCCN(CC)CC)(c1ccccc1)c1ccccc1	0.548%
COc1cc(C(=O)OCCCN2CCCN(CCCOC(=O)c3cc(OC)c(OC)c(OC)c3)CC2)cc(OC)c1OC	-2.11%
CN(C)[C@@H]1C(=O)C(C(N)=O)=C(O)[C@@]2(O)C(=O)C3=C(O)c4c(O)ccc(Cl)c4[C@@H](O)[C@H]3C[C@@H]12	13.4%
CCOC(=O)c1cnc2c(cnn2CC)c1NN=C(C)C	-3.63%
NC(Cc1ccc(Cl)cc1)C(=O)O (stereo not given)	2.94%
CCCCNc1c(C(=O)OCC)c(C)nc2c1cnn2CC	-8.56%
CCCN(CCC)C(=O)C(CCC(=O)O)NC(=O)c1ccccc1 (stereo not given)	-3.96%
Cc1cc(C)c(/C=C2\C(=O)Nc3ccccc32)[nH]1	-14%
CC(C)(C)NCC(O)c1cc(O)cc(O)c1 (stereo not given)	-0.52%
CC(C)[N+](C)(CCOC(=O)C1c2ccccc2Oc2ccccc21)C(C)C	-6.47%
